Results reported in PubChem BioAssay (NCATS).
Where “and” joins values, the source holds several entries; their conditions need not be identical. Identical values can stand only once. Inconclusive results are not listed. Calls of active or inactive are those of the source. Unless noted, calls come from the whole dose curve; as a rule, active = well fitted curve in the direction sought with a large enough effect; inconclusive = small, poorly fitted or top-dose-only effect, or another doubt; inactive = no such curve, though single readings can be large; an effect the other way counts as inactive or inconclusive. Starred links: 1 amine or outer side, 2 acyl side, 3 side chain; linkers in the order of their positions; H or OH if unused. Positions of bridges follow the written chain, without caps; N, C: chain ends. Non-standard residues stand in square brackets, D forms with d. Residues, ends and D or L forms follow the SMILES beside them. Chains are numbered I, II in the order given. Actinocin(9to1) = Cc1c2oc3c(C)ccc(C(=O)[*:1])c3nc-2c(C(=O)[*:2])c(N)c1=O; NMeV = CN[CH](C(=O)O)C(C)C; Sar = CNCC(=O)O

Assays:
[1] = qHTS to identify inhibitors of the type 1 interferon - major histocompatibility complex class I in skeletal muscle: primary screen against the NCATS Mechanism Interrogation Plate v5.0 (MIPE) Libary (AID 1347411); settings: iHSKM cells + IFN-b, HiBiT-tagged MHC-I luminescence, 24 h; series mostly up to 45.8 µM; note: nearly all actives have a fitted effect of over 65% in size; note: potency is the fitted concentration of half-maximal effect
Outline: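 Seed engineered human myoblasts (HLA-B HiBit) in medium without dexamethasone containing 4 ng/ml IFN-beta; after 1 hr add compound titrations (top 46 uM final). Incubate 24 hrs at 37 C, lyse 10 min with HiBiT reagent, read luminescence.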

[2] = target: Calcium and integrin-binding protein 1 (Homo sapiens) (UniProt Q99828); assay: Primary qHTS for Identification of Calcium Integrin Binding Protein 1 (CIB1) Competitor (AID 1508620); settings: CIB1-GST / FITC-alphaIIb peptide fluorescence polarization; series mostly up to 57.7 µM;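 note: GST tagged CIB1 binding a fluorescein labelled alphaIIb integrin peptide tracer; top concentration of the series differs between compounds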
Sequence of Calcium and integrin-binding protein 1 (Homo sapiens) (Q99828 whole entry, looked up): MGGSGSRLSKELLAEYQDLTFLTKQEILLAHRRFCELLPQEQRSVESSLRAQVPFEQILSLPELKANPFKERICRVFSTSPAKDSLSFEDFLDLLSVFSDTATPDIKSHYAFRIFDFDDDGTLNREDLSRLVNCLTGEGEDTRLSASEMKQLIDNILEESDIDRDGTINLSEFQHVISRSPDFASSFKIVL
Outline: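 CIB1-GST (1 uM final) and compound incubated 15 min at room temperature before adding FITC-alphaIIb peptide tracer (100 nM final). Competition for binding read by fluorescence polarization (ex 480, em 540) after another 15 min at room temperature.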

[3] = Primary qHTS for small molecule stabilizers of the endoplasmic reticulum resident proteome: Secreted ER Calcium Modulated Protein (SERCaMP) assay (AID 1508630); settings: SH-SY5Y GLuc-SERCaMP (Gaussia luciferase released on ER calcium loss) secretion, thapsigargin, luminescence; series mostly up to 38.4 µM
Outline: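 The SH-SY5Y reporter protocol was run at 3 concentrations up to 38.3 uM (primary) or 11 concentrations (follow-up): 16 h compound, 100 nM thapsigargin for 4 h, then extracellular luciferase luminescence.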

[4] = target: Cytochrome P450 2D6 (Homo sapiens) (UniProt P10635); assay: Cytochrome P450 family 2 subfamily D member 6 (CYP2D6) small molecule antagonists: luciferase biochemical (cell-free) qHTS assay (AID 1645840; active = well fitted curve in the direction sought with a large enough effect in the repeat runs; an effect the other way counts as inactive or inconclusive; note: nearly all actives have a fitted effect of over 55% in size; note: potency is the fitted concentration of half-maximal effect); settings: P450-Glo CYP2D6 enzyme, luciferin luminescence, 1 h; series mostly up to 57.4 µM
Sequence of Cytochrome P450 2D6 (Homo sapiens) (P10635 whole entry, looked up): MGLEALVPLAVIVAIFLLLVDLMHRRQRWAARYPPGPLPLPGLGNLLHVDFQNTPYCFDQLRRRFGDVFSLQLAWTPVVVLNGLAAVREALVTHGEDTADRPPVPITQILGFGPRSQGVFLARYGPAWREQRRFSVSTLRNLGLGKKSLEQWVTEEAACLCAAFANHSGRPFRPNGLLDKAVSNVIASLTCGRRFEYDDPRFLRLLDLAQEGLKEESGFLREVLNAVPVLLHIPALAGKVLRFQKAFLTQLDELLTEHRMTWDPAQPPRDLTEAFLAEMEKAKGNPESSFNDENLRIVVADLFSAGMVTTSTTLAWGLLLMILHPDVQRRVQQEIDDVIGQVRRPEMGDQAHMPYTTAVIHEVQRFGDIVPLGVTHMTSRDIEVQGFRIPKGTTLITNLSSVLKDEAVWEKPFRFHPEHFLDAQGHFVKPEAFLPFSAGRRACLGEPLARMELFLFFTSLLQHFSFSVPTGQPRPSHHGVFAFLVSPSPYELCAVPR
Outline: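 P450-Glo CYP2D6 system: proluciferin substrate converted by enzyme to luciferin, read by luminescence proportional to activity. Enzyme-substrate mix with compound 10 min at room temperature, then NADPH regeneration 1 h before detection reagent.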

[5] = Primary qHTS for inhibitors of nuclear receptor binding SET domain protein 2 (NSD2) in an isogenic RCH-ACV NSD2 p.E1099K mutant (9B) (AID 1645876); settings: RCH-ACV NSD2 E1099K (9B) viability, CellTiter-Glo, 72 h; series mostly up to 44.9 µM; note: nearly all actives have a fitted effect of over 70% in size; note: potency is the fitted concentration of half-maximal effect
[6] = Primary qHTS for inhibitors of nuclear receptor binding SET domain protein 2 (NSD2) in an RCH-ACV wild type WT cells (2C) (AID 1645877); settings: RCH-ACV (leukaemia line) NSD2 WT (2C) viability, CellTiter-Glo, 72 h; series mostly up to 44.9 µM; note: nearly all actives have a fitted effect of over 70% in size; note: potency is the fitted concentration of half-maximal effect
[7] = target: Cytochrome P450 3A4 (Homo sapiens) (UniProt P08684); assay: Cytochrome P450 family 3 subfamily A member 4 (CYP3A4) small molecule antagonists: luciferase qHTS assay (AID 1645841; active = well fitted curve in the direction sought with a large enough effect in the repeat runs; an effect the other way counts as inactive or inconclusive; note: potency is the fitted concentration of half-maximal effect; nearly all actives have a fitted effect of over 45% in size); settings: P450-Glo CYP3A4 enzyme assay, luciferin luminescence; series mostly up to 57.4 µM
Sequence of Cytochrome P450 3A4 (Homo sapiens) (P08684 whole entry, looked up): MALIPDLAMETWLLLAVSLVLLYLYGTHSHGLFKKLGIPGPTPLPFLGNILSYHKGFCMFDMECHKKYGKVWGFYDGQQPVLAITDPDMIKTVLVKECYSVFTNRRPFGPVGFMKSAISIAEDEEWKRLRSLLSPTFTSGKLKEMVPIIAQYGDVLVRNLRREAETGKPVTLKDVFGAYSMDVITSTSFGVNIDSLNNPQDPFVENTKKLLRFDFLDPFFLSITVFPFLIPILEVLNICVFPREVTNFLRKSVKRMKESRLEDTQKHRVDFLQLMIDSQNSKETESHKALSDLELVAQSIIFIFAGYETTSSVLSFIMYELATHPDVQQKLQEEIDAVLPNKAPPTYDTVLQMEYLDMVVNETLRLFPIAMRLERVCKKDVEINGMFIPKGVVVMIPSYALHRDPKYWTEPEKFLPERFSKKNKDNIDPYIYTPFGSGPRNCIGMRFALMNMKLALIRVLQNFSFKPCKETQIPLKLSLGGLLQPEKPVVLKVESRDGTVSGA
Outline: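 Luminescent CYP3A4 activity readout: compounds plus enzyme-substrate mix 10 min at room temperature, reaction started with NADPH regenerating system for 1 h, stopped with detection reagent, read after 20 min. Ketoconazole served as control.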

[8] = target: Cytochrome P450 2C9 (Homo sapiens) (UniProt P11712); assay: Cytochrome P450 family 2 subfamily C member 9 (CYP2C9) small molecule antagonists: luciferase biochemical (cell-free) qHTS assay (AID 1645842; active = well fitted curve in the direction sought with a large enough effect in the repeat runs; an effect the other way counts as inactive or inconclusive; note: nearly all actives have a fitted effect of over 55% in size; note: potency is the fitted concentration of half-maximal effect); settings: P450-Glo CYP2C9 enzyme assay, luciferin luminescence; series mostly up to 57.4 µM
Sequence of Cytochrome P450 2C9 (Homo sapiens) (P11712 whole entry, looked up): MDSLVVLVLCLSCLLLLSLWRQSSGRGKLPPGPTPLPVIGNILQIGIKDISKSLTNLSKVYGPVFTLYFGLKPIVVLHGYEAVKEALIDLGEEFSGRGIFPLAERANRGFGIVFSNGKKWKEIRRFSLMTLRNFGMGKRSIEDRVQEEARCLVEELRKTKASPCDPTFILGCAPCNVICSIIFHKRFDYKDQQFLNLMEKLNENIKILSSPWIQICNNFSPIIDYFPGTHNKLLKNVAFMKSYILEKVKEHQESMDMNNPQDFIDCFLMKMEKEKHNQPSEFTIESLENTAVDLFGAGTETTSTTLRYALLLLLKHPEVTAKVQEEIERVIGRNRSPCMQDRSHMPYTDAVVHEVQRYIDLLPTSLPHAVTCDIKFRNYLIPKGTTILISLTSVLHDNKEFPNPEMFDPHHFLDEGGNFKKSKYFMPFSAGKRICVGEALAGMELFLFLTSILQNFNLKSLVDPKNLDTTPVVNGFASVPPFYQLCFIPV
Outline: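 P450-Glo CYP2C9 system: proluciferin substrate with enzyme in mix containing 0.4% BSA, 10 min at room temperature, then NADPH regeneration solution added and incubated 1 h at 37C. Detection reagent stopped reaction; luminescence read after 20 min as RLU.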

[9] = target: Calcium and integrin-binding protein 1 (Homo sapiens) (UniProt Q99828); assay: Confirmatory qHTS for Identification of Calcium Integrin Binding Protein 1 (CIB1) Competitor (AID 1508617); settings: CIB1 binding competition assay, biochemical qHTS; series mostly up to 114 µM; note: nearly all actives have a fitted effect of over 65% in size
Outline: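 Compounds at up to 114 uM final met 1 uM GST-tagged CIB1 for 15 min at room temperature (HEPES pH 7.4, 5 mM CaCl2). FITC-labelled alphaIIb peptide, 100 nM, added; polarization read after 15 min more.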

[10] = qHTS to identify inhibitors of the type 1 interferon - major histocompatibility complex class I in skeletal muscle: primary screen against the NCATS Pharmaceutical Collection (AID 1347407); settings: human skeletal muscle cells, IFN-b-induced MHC-I HiBiT luminescence, 24 h; series mostly up to 45.9 µM;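 note: luminescence of HiBiT knocked into endogenous HLA-B as interferon-induced MHC class I level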
Outline: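 HLA-B HiBiT myoblasts, dexamethasone-free growth medium + 4 ng/ml IFN-b; compounds pinned 1 h after seeding, […] from 46 uM; 24 h, 37 C, 5% CO2; lytic HiBiT detection, 10 min RT, luminescence.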

[11] = target: Protein phosphatase 1D (Homo sapiens) (UniProt O15297); assay: RapidFire Mass Spectrometry qHTS Assay for Modulators of WT P53-Induced Phosphatase 1 (WIP1) (AID 1347424); settings: WIP1 dephosphorylation of phosphopeptide, RapidFire MS; series mostly up to 63 µM;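 note: amount of dephosphorylated VEPPL-S-QETFS peptide product formed by WIP1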
Sequence of Protein phosphatase 1D (Homo sapiens) (O15297 whole entry, looked up): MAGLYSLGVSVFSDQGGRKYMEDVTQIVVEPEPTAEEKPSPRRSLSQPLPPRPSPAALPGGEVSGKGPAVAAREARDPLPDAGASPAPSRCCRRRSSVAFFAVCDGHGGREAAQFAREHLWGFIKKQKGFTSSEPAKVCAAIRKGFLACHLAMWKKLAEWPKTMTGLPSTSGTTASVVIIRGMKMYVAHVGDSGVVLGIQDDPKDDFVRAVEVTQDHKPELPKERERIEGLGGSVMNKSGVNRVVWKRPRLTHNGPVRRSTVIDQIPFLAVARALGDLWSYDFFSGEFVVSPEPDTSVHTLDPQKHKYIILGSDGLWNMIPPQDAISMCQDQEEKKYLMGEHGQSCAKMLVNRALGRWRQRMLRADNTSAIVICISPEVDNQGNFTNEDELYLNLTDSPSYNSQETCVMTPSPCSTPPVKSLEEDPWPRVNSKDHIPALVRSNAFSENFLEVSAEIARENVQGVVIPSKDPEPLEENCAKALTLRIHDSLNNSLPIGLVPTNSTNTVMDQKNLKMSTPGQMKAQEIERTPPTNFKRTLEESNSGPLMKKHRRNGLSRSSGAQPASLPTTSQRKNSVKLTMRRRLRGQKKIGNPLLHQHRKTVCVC
Outline: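 RapidFire mass spectrometry measured dephosphorylated peptide after 5 min room-temperature reaction of 2 uM VEPPL-pS-QETFS with 10 nM WIP1 (50 mM Tris-HCl pH 7.5, 30 mM MgCl2, 0.1 mM EGTA, BSA), following 1 hr compound preincubation; 1 uM isotope-labelled product standard.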

[12] = target: Protein phosphatase 1D (Homo sapiens) (UniProt O15297); assay: Rhodamine-PBP qHTS Assay for Modulators of WT P53-Induced Phosphatase 1 (WIP1) (AID 1347425); settings: recombinant WIP1, Rhodamine-PBP phosphate fluorescence, real-time; series mostly up to 57.5 µM
Outline: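 The read-out is the change in Rhodamine-PBP fluorescence (f1 - f0, ex 525/em 598 nm) as Pi is released, read each minute for 11 min. Final reaction: 5 nM WIP1, 10 uM phosphopeptide VEPPL-pS-QETFS, 10 uM Rh-PBP, 50 mM Tris-HCl pH 7.5, 30 mM MgCl2. Compound was preincubated with enzyme for 1 hour at room temperature.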

[13] = Primary qHTS for inhibitors of La Crosse Virus (LACV) - induced cell death in SH-SY5Y cells (AID 1508616); settings: SH-SY5Y LACV cytopathicity rescue, ATP luminescence, 6 d; series mostly up to 4.29 µM;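 note: top concentration of the series differs between compounds; higher means more rescue of cells from virus-induced death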
Outline: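 SH-SY5Y, 6000 cells/well; cpd via pin tool in DMSO; LACV 0.01 MOI; 6 d 37C 5% CO2; ATPLite, 5 min RT; luminescence normalized to ±virus DMSO controls.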

[14] = A High-Content qHTS Against Drug Library for the Identification of Small Molecules that Inhibit DYT1 Early Onset Primary Dystonia-Associated Cell Pathology (AID 1645839; calls by dose curve); settings: HEK293 Flp-In EGFP-delE TorsinA, punctate imaging, 48 h; series mostly up to 46.1 µM
Outline: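 High-content imaging quantified EGFP-TorsinA mislocalization in HEK293-derived cells inducibly expressing DYT1 mutant torsinA, after 48 h exposure to compound given together with tetracycline induction. Cell count served as a toxicity channel alongside %pathology.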

Measured: Potency

O=C1CSC(=O)N1C(CCc1ccncc1)COc1ccc(-c2cccc([N+](=O)[O-])c2)cc1 (stereo not drawn)
active: [5] 14.8 µM | [6] 11.8 µM
inactive: [1] | [2] | [3] | [4]

COC[C@H](NC(=O)c1cnc(C)s1)C(=O)N[C@@H](COC)C(=O)N[C@@H](Cc1ccccc1)C(=O)[C@@]1(C)CO1
active: [1] 0.0523 µM | [7] 10.7 µM | [5] 0.132 µM | [6] 0.0833 µM
inactive: [2] | [3] | [4] | [8]

COc1ccc(S(=O)(=O)Nc2cc(-c3c(O)ccc4ccccc34)c(O)c3ccccc23)cc1
active: [1] 16.5 µM
inactive: [2] | [3]

O=C1c2cccc(O)c2C(=O)c2c(O)cc(CO)cc21
inactive: [1] | [9] | [3] | [5] | [6]

COc1cc(C(C)C)c(Oc2cnc(NC(CO)CO)nc2N)cc1I
active: [4] 19 µM | [8] 12 µM
inactive: [1] | [2] | [3] | [5]

C[C@H](O)[C@@H]1C(=O)N2C(C(=O)O)=C(S[C@@H]3CN[C@H](CNS(N)(=O)=O)C3)[C@@H](C)[C@@H]12
inactive: [1] | [2] | [3] | [4] | [5] | [6]

N[C@H]1CN(c2c(F)cc3c(=O)c(C(=O)O)cn(C4C[C@@H]4F)c3c2Cl)CC12CC2 (stereo partly drawn)
not listed: [1] | [5] | [6] | [7] | [9]
inactive: all other assays above

Nc1cccc2c1C(=O)N(C1CCC(=O)NC1=O)C2=O (stereo not drawn)
inactive: [1]

CN(C)CCN1C(=O)c2cccc3cc(N)cc(c23)C1=O
active: [1] 10.4 µM | [5] 5.25 µM | [6] 4.17 µM
inactive: [9] | [3]

CC1(C)O[C@@H]2C[C@H]3[C@@H]4CCC5=CC(=O)C=C[C@]5(C)[C@@H]4[C@@H](O)C[C@]3(C)[C@]2(C(=O)CO)O1
inactive: [10] | [11] | [12] | [13] | [3] | [14] | [4] | [5]

COc1cc(O)c2c(c1)C1OC1C[C@H](O)[C@H](O)C(=O)C=CC[C@H](C)OC2=O (stereo partly drawn)
active: [1] 13.1 µM | [5] 3.72 µM | [6] 3.32 µM
inactive: [2] | [3]

Cc1cc(Nc2ncc3c(n2)N(C)C(=O)N(c2cc(NC(=O)c4cccc(C(F)(F)F)c4)ccc2C)C3)n(C)n1
active: [1] 0.234 µM | [5] 0.132 µM
inactive: [2] | [3]

Nc1nc2c(c(=O)[nH]1)N(C=O)[C@H](CNc1ccc(C(=O)N[C@@H](CCC(=O)O)C(=O)O)cc1)CN2
inactive: [1] | [2] | [3] | [5]

O=C(c1ccc(F)cc1)N1CCC[C@H](c2nc(-c3ccc(F)cc3)no2)C1
inactive: [1] | [2] | [3] | [5]

CCOC(=O)C1=C(C)NC(=S)NC1c1cccc(O)c1 (stereo not drawn)
inactive: [1] | [2] | [3] | [5]

c1ccc(CNc2nc(NCc3ccccc3)c3ccccc3n2)cc1
active: [1] 26.2 µM | [5] 5.9 µM
inactive: [2] | [3]

C[C@H]1[C@@H](OC(=O)CCC(=O)O)O[C@@H]2O[C@@]3(C)CC[C@@H]4[C@H](C)CC[C@@H]1[C@@]24OO3
active: [5] 1.86 µM | [6] 1.48 µM
inactive: [1] | [2] | [3]

CC(C)C[C@H](NC(=O)[C@@H](NC(=O)c1cccc(-c2ccccc2)n1)[C@@H](C)O)B(O)O
inactive: [2] | [3]
active: [1] 0.0641 µM | [5] 29 nM and 32.3 nM | [6] 18.3 nM and 22.9 nM

CC(=O)O[C@H]1C[C@@H]2CC[C@H]3[C@H]4C[C@H]([N+]5(C)CCCCC5)[C@@H](OC(C)=O)[C@@]4(C)CC[C@@H]3[C@@]2(C)C[C@H]1[N+]1(C)CCCCC1
inactive: [1] | [2] | [3] | [5] | [6]

CC(C)C[C@H](NC(=O)CNC(=O)c1cc(Cl)ccc1Cl)B1OC(=O)CC(CC(=O)O)(C(=O)O)O1 (stereo partly drawn)
inactive: [2] | [3] | [8]
active: [1] 0.294 µM | [5] 0.186 µM | [6] 0.118 µM

O=C(Nc1nnc(-c2ccco2)o1)c1cc(-c2ccccc2)nc2ccccc12
active: [5] 18.6 µM | [6] 13.2 µM
inactive: [1] | [2] | [3]

CC(C(C)N1CC(=O)NC(=O)C1)N1CC(=O)NC(=O)C1 (stereo not drawn)
inactive: [1] | [2] | [3]
active: [5] 5.25 µM | [6] 3.32 µM

OC[C@H]1OC(O)C[C@@H](O)[C@H]1O (stereo partly drawn)
inactive: [1] | [2] | [3] | [5]

c1coc(CNc2ncnc3nc[nH]c23)c1
inactive: [1] | [2] | [3] | [5]

Cc1ccc(O)c(C(CCN(C(C)C)C(C)C)c2ccccc2)c1 (stereo not drawn)
inactive: [1] | [2] | [3] | [5]

CCS(=O)(=O)Nc1ccc2[nH]c(O)c(C(=Nc3ccc(CN4CCCCC4)cc3)c3ccccc3)c2c1
active: [1] 2.62 µM | [5] 0.148 µM
inactive: [2] | [3]

Cc1cc(C(=O)NOCCO)c(Nc2ccc(I)cc2F)n(C)c1=O
inactive: [1] | [2] | [3] | [5]

Cc1c2oc3c(C)ccc(C(=O)NC4C(=O)NC(C(C)C)C(=O)N5CCCC5C(=O)N(C)CC(=O)N(C)C(C(C)C)C(=O)OC4C)c3nc-2c(C(=O)NC2C(=O)NC(C(C)C)C(=O)N3CCCC3C(=O)N(C)CC(=O)N(C)C(C(C)C)C(=O)OC2C)c(N)c1=O (stereo not drawn) (I: TVP[Sar][NMeV] / II: TVP[Sar][NMeV]; ester I:1-I:C, II:1-II:C; linker I:N-II:N via Actinocin(9to1); configuration not given here)
active: [1] 0.114 µM | [5] 0.0014 µM | [6] 0.0006 µM
inactive: [2] | [3]
